# Laboratory results as given in PubChem BioAssay (NCATS).
# Results filed as inconclusive are left out. A call without a number means that no potency is given here. A number with no mark means an inactive call. Calls of active or inactive are those of the source. The call rests on the fitted dose curve; in most records, active means well fitted cell-killing curve with a large enough effect; inconclusive means small, poorly fitted or top-dose-only effect, or effect the other way; inactive means flat fitted curve, though single readings scatter. *1 amine or outer side, *2 acyl side, *3 side chain or, on linkers, in order; H or OH if unused. Where a SMILES comes first, the peptide text is derived from it. Bridges are numbered along the chain shown (N, C = ends). [ ]: non-standard residue; d: D form. The star is where a group is joined. ξ: configuration not given here. X10 = NC1=NCCC(C(N[*:1])C(=O)[*:2])N1; ΔAla(3-NHCONH2) = NC(=O)NC=C(N)C(=O)O; ξβ3hOrn = NCCCC(N)CC(=O)*; Dap = NC[CH](N)C(=O)O
# Tested on: Hek293T
# Experiment: Primary qHTS to identify gynecologic anti-cancer compounds using libraries of approved drugs and bioactive compounds (AID 1345084); further: nearly all actives have a fitted effect of over 55% in size
# Conditions: Gynecologic cancer cell panel viability, ATPlite luminescence, 48 h, control line for the selectivity index; series mostly up to 57.5 µM
# Method in brief: (§1)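 Cytotoxicity screen measuring ATP content by luciferase luminescence. Each compound is applied at five concentrations for 48 h at 37 C with 5% CO2.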
SMILES,Potency,"activity change, negative = cytotoxicity"
CC(=O)Nc1ccc(S(=O)(=O)Nc2cc(C)on2)cc1,inactive,
CCCCN(CCN(CCCC)C(=O)N1CCOCC1)C(=O)N1CCOCC1,inactive,
C[C@H]1C[C@H](O)c2ccsc2S1(=O)=O,inactive,
NC(=O)NS(=O)(=O)c1ccc(Cl)cc1,inactive,
Cn1c(=O)c2c(ncn2CC(=O)O)n(C)c1=O,inactive,
C[C@H]1NCc2cc(-c3ccc4c(=O)c(C(=O)O)cn(C5CC5)c4c3OC(F)F)ccc21,inactive,
Cc1nc(C2CCCCC2)c(-c2ccc(S(N)(=O)=O)c(F)c2)o1,inactive,
O=c1[nH]c(=O)n([C@H]2O[C@H](CO)[C@@H](O)[C@@H]2O)cc1/C=C\Br,inactive,
COc1ccccc1OCC1CNC(=O)O1 (centres undefined),inactive,
Nc1ccc([N+](=O)[O-])c(C(F)(F)F)c1,inactive,
N#CSCC(=O)O,inactive,
CCCCN(CCCC)C(C(N)=O)c1ccc(OC)cc1 (centres undefined),inactive,
O=C(CCCl)NCCc1ccccc1,inactive,
O=[N+]([O-])c1ccc(-c2nc(-c3ccc(F)cc3)c(-c3ccncc3)[nH]2)cc1,inactive,
CCC(C(=O)NC(=O)NC(C)=O)c1ccccc1 (centres undefined),inactive,
CCCC(=O)OCOC(=O)C1=C(C)NC(C)=C(C(=O)OC)C1c1cccc(Cl)c1Cl (centres undefined),inactive,
Cc1ccccc1C(=O)N1CC/C(=N\OS(=O)(=O)O)c2ccc(Cl)cc21,inactive,
CC(NC(CCc1ccccc1)C(=O)O)C(=O)N1C(=O)N(C)CC1C(=O)O (centres undefined),inactive,
C1=CC2C3C=CC(C3)C2C1 (centres undefined),inactive,

SMILES,Potency,"activity change, negative = cytotoxicity"
CC1CCCCN1CCCOC(=O)c1ccc(OC2CCCCC2)cc1 (centres undefined),inactive,
CC(C(=O)O)c1ccc(/C=C2\CCCCC2=O)cc1 (centres undefined),inactive,
O=C(CO)[C@@H](O)[C@H](O)[C@@H](O)CO,inactive,
CC(=O)N(CC(O)CO)c1c(I)c(C(=O)NCCO)c(I)c(C(=O)NCC(O)CO)c1I (centres undefined),inactive,
O=C(O)[C@H](O)[C@@H](O)[C@H](O[C@@H]1O[C@H](CO)[C@H](O)[C@H](O)[C@H]1O)[C@H](O)CO,inactive,
CCCCC(O)/C=C(C)/C=C/C=C/C(=O)N1CCCC1=O (centres undefined),inactive,
Cc1ncc([N+](=O)[O-])n1C,inactive,
CCCN(CCC)C(=O)C(CCC(=O)OCCCN1CCN(CCOC(=O)Cc2c(C)n(C(=O)c3ccc(Cl)cc3)c3ccc(OC)cc23)CC1)NC(=O)c1ccccc1 (centres undefined),inactive,
COC(=O)c1c(Cl)c(Cl)c(C(=O)OC)c(Cl)c1Cl,inactive,
NCCCC(N)CC(=O)NCC1NC(=O)C(CO)NC(=O)C(N)CNC(=O)C(C2CCN=C(N)N2)NC(=O)C(=CNC(N)=O)NC1=O (stereo not drawn) (H-[Dap]S[Dap](ξβ3hOrn)[ΔAla(3-NHCONH2)][X10]; lactam 1-C; configuration not given here),,-1.45% [at 0.462 µM]
CC(NN)c1ccccc1 (centres undefined),inactive,
c1ccc2occc2c1,inactive,
CCCCCOc1ccc(C2SC(=O)NC2=O)cc1OCC (centres undefined),inactive,
CCCc1c2oc(C(=O)O)cc(=O)c2cc2c(=O)cc(C(=O)O)n(CC)c12,inactive,
COc1ccc2c(c1)CCCC2=O,inactive,
Cc1ccc(O)cc1,inactive,
CC(CCc1ccc2c(c1)OCO2)NN (centres undefined),inactive,
Cc1cc(=O)oc2cc(O[C@@H]3SC[C@@H](O)[C@H](O)[C@H]3O)ccc12,inactive,

# Tested on: JEG-3
# Experiment: as above
# Conditions: Gynecologic cancer cell panel viability, ATPlite luminescence, 48 h; series mostly up to 57.5 µM
# Method in brief: as §1
SMILES,Potency,"activity change, negative = cytotoxicity"
CC(=O)Nc1ccc(S(=O)(=O)Nc2cc(C)on2)cc1,inactive,
CCCCN(CCN(CCCC)C(=O)N1CCOCC1)C(=O)N1CCOCC1,inactive,
C[C@H]1C[C@H](O)c2ccsc2S1(=O)=O,inactive,
NC(=O)NS(=O)(=O)c1ccc(Cl)cc1,inactive,
Cn1c(=O)c2c(ncn2CC(=O)O)n(C)c1=O,inactive,
C[C@H]1NCc2cc(-c3ccc4c(=O)c(C(=O)O)cn(C5CC5)c4c3OC(F)F)ccc21,inactive,
Cc1nc(C2CCCCC2)c(-c2ccc(S(N)(=O)=O)c(F)c2)o1,inactive,
O=c1[nH]c(=O)n([C@H]2O[C@H](CO)[C@@H](O)[C@@H]2O)cc1/C=C\Br,inactive,
COc1ccccc1OCC1CNC(=O)O1 (centres undefined),inactive,
Nc1ccc([N+](=O)[O-])c(C(F)(F)F)c1,inactive,
N#CSCC(=O)O,inactive,
CCCCN(CCCC)C(C(N)=O)c1ccc(OC)cc1 (centres undefined),inactive,
O=C(CCCl)NCCc1ccccc1,inactive,
O=[N+]([O-])c1ccc(-c2nc(-c3ccc(F)cc3)c(-c3ccncc3)[nH]2)cc1,inactive,
CCC(C(=O)NC(=O)NC(C)=O)c1ccccc1 (centres undefined),inactive,
CCCC(=O)OCOC(=O)C1=C(C)NC(C)=C(C(=O)OC)C1c1cccc(Cl)c1Cl (centres undefined),inactive,
Cc1ccccc1C(=O)N1CC/C(=N\OS(=O)(=O)O)c2ccc(Cl)cc21,inactive,
CC(NC(CCc1ccccc1)C(=O)O)C(=O)N1C(=O)N(C)CC1C(=O)O (centres undefined),inactive,
C1=CC2C3C=CC(C3)C2C1 (centres undefined),inactive,

SMILES,Potency,"activity change, negative = cytotoxicity"
CC1CCCCN1CCCOC(=O)c1ccc(OC2CCCCC2)cc1 (centres undefined),inactive,
CC(C(=O)O)c1ccc(/C=C2\CCCCC2=O)cc1 (centres undefined),inactive,
O=C(CO)[C@@H](O)[C@H](O)[C@@H](O)CO,inactive,
CC(=O)N(CC(O)CO)c1c(I)c(C(=O)NCCO)c(I)c(C(=O)NCC(O)CO)c1I (centres undefined),inactive,
O=C(O)[C@H](O)[C@@H](O)[C@H](O[C@@H]1O[C@H](CO)[C@H](O)[C@H](O)[C@H]1O)[C@H](O)CO,inactive,
CCCCC(O)/C=C(C)/C=C/C=C/C(=O)N1CCCC1=O (centres undefined),inactive,
Cc1ncc([N+](=O)[O-])n1C,inactive,
CCCN(CCC)C(=O)C(CCC(=O)OCCCN1CCN(CCOC(=O)Cc2c(C)n(C(=O)c3ccc(Cl)cc3)c3ccc(OC)cc23)CC1)NC(=O)c1ccccc1 (centres undefined),inactive,
COC(=O)c1c(Cl)c(Cl)c(C(=O)OC)c(Cl)c1Cl,inactive,
NCCCC(N)CC(=O)NCC1NC(=O)C(CO)NC(=O)C(N)CNC(=O)C(C2CCN=C(N)N2)NC(=O)C(=CNC(N)=O)NC1=O (stereo not drawn) (H-[Dap]S[Dap](ξβ3hOrn)[ΔAla(3-NHCONH2)][X10]; lactam 1-C; configuration not given here),,1.16% [at 0.462 µM]
CC(NN)c1ccccc1 (centres undefined),inactive,
c1ccc2occc2c1,inactive,
CCCCCOc1ccc(C2SC(=O)NC2=O)cc1OCC (centres undefined),inactive,
CCCc1c2oc(C(=O)O)cc(=O)c2cc2c(=O)cc(C(=O)O)n(CC)c12,inactive,
COc1ccc2c(c1)CCCC2=O,inactive,
Cc1ccc(O)cc1,inactive,
CC(CCc1ccc2c(c1)OCO2)NN (centres undefined),inactive,
Cc1cc(=O)oc2cc(O[C@@H]3SC[C@@H](O)[C@H](O)[C@H]3O)ccc12,inactive,
